ERG Ets-DNA blk – qHTS for Small Molecule Inhibitors of the ERG Ets/DNA interaction; Transcriptional regulator ERG (Homo sapiens), P11308; fluorescence polarization, His-ERG Ets domain / labelled DNA; Potency, µM (highest dose often 76.9 µM), inactives show top-dose FP activity, negative = inhibition, actives largely listed as inhibitors; 370,000 compounds, 0.028% hits; active means well fitted inhibition curve with a large enough effect in the polarisation, with a control signal flat; inconclusive means small, poorly fitted or top-dose-only effect, or effect the other way, or a change in a side signal; inactive means no such curve, though single readings can be large or run the other way; the % refers to the polarisation;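 further: polarization taken with two DNA probes labelled with fluorescein and Texas red; potency means the concentration at half of the fitted maximal effect; % of control where 0% means no effect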
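His-tagged ERG Ets domain (1 uM in the protein solution; 300mM KCl, 50mM Tris-HCl, 1mM EDTA, 1mM DTT, pH 7.5) received compound, then a probe mix of 5 nM fluorescein-DNA and 100nM Texas-615-DNA. Fluorescence polarization was read for both dyes.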
Menin MLL FP TR – qHTS Assay for Inhibitors Targeting the Menin-MLL Interaction in MLL Related Leukemias: Competition With Texas Red Labeled MLL-derived Mutant Peptide; Menin + Texas Red MLL mutant peptide, fluorescence polarization; Potency, µM (doses to about 61.6 µM), for inactives: at the top dose FP activity change, negative = inhibition, actives largely listed as inhibitors; 270,000 compounds, 0.23% hits; AID 1768, 2009; active means well fitted inhibition curve with a large enough effect in the polarisation, with a control signal flat, not every such curve was filed as active; inconclusive means small, poorly fitted or top-dose-only effect, or effect the other way, or a change in a side signal; inactive means no such curve, though single readings can be large or run the other way; the % refers to the polarisation; further: potency means the concentration at half of the fitted maximal effect; % of control where 0% means no effect
Target sequence (O00255 whole entry, looked up): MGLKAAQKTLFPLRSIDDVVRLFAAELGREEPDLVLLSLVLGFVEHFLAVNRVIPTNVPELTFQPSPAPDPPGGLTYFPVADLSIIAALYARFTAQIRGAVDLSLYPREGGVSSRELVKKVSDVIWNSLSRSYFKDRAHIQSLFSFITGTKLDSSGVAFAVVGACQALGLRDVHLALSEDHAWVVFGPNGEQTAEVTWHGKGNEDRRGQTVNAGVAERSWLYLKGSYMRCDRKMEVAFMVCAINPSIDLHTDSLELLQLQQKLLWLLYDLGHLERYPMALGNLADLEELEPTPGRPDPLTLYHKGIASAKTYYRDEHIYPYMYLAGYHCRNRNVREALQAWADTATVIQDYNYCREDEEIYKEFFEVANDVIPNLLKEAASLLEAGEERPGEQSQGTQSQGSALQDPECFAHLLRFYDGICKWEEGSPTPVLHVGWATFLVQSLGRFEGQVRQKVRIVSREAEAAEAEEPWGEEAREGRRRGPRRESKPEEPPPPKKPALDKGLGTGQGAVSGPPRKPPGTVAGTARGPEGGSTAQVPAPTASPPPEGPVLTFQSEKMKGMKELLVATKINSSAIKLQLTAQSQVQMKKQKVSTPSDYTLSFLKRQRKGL
Menin-MLL FL inh – qHTS Assay for Inhibitors Targeting the Menin-MLL Interaction in MLL Related Leukemias: Competition With Fluorescein Labeled MLL-derived Peptide. Fluorescence polarization, fluorescein-MLL peptide displacement from menin. FP activity change, % at 61.4 µM. 290,000 tested, under 10 active. AID 1766, 2009; active means well fitted curve in the direction sought with a large enough effect in the polarisation, not every such curve was filed as active; inconclusive means small, poorly fitted or top-dose-only effect, or effect the other way, or a change in a side signal; inactive means no such curve, though single readings can be large or run the other way; the % refers to the polarisation; further: % of control where 0% means no effect
CXXC DNA block – qHTS Fluorescence Polarization Assay for Inhibitors of MLL CXXC domain - DNA interaction; MLL-CXXC / FITC-HOXA9 DNA fluorescence polarization; Potency, µM (highest dose often 115 µM), for the others: at the highest dose activity change, negative = inhibition, actives largely listed as inhibitors; 290,000 compounds, 0.037% hits; active means well fitted inhibition curve with a large enough effect in the polarisation, with a control signal flat, not every such curve was filed as active; inconclusive means small, poorly fitted or top-dose-only effect, or effect the other way, or a change in a side signal; inactive means no such curve, though single readings can be large or run the other way; the % refers to the polarisation; further: potency means the concentration at half of the fitted maximal effect
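Fluorescence polarization: 7 uM MLL-CXXC (stock) preincubated 5 min with compounds, then 50 nM fluorescein-HOX-A9 DNA (stock) added; 30 min ambient. Buffer 50 mM Tris-HCl pH 7.5, 50 mM NaCl, 1 mM DTT, 0.05% BSA.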
Mm-Cpn inhibitor – Inhibitors of TCP-1 ring complex (TRiC) of Methanococcus maripaludis (MmCpn): qHTS; Chaperonin Mm-Cpn (Methanococcus maripaludis); purified Mm-Cpn ATPase, ADP Transcreener TR-FRET; Potency, µM (titrated, usually from 76.9 µM), for inactives: at the top dose activity, negative = inhibition, most hits filed as inhibitors; 330,000 compounds, 0.031% hits; AID 504842, 2011; active means well fitted inhibition curve with a large enough effect; inconclusive means small, poorly fitted or top-dose-only effect; further: potency means the concentration at half of the fitted maximal effect; on the % scale 0 is the no-effect control and ±100 the full control effect; nearly all actives have a fitted effect of over 80% in size
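Purified archaeal Mm-CPN (25nM final) preincubated 10 min at 37degC with compound, then 10uM ATP for 30 min at 37degC; ADP measured by HTRF Transcreener TR-FRET; buffer 30 mM TRIS pH 7.4, 100mM KCl, 5mM MgCl2, 1mM DTT.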
An asterisk follows results filed as active; ? = inconclusive; / = no result given; ! = a repeat was not active; [ ] = remark or other dose. The full list was thinned out, with hits kept by preference.

SMILES | ERG Ets-DNA blk | Menin MLL FP TR | Menin-MLL FL inh | CXXC DNA block | Mm-Cpn inhibitor
CCC(C)CC(C)CC(C)C(=O)/C=C(/O)C(C)CC(C)C/C=C/C(C)C(O)C(C)C(O)CC1CCC(C)(C)O1 (stereo not drawn) | / | 8% | 8 | / | /
O=C1NC(=S)NC1=Cc1ccccc1O | 45% | / | / | / | /
NCCCCCCCCCCNCCCN | / | -4% | 0 | / | /
Oc1ccc2ccccc2c1-c1sc(Nc2ccccc2)n[n+]1-c1ccc(F)cc1 | -27% | 16µM* | ? | ? | -2%
Cc1nc2c([nH]1)c(=O)n(C)c(=O)n2Cc1ccco1 | / | 16µM*! | ? | 9% | /
CC(C)CN1C=C2C(=O)C(C)(OC(=O)C3CCCC3)C(=O)C=C2C=C1c1ccsc1 (stereo not drawn) | -6% | -10%[11.7 µM] | 2[11.7 µM] | -3% | 1%
Cc1cc(C)cc(-n2nnnc2SCC(=O)Nc2nc(-c3ccc(F)cc3)cs2)c1 | / | 35µM* | -1 | 23% | 2%
C=CCOc1ccc(C(c2c(C(=O)O)[nH]c3ccccc23)c2c(C(=O)O)[nH]c3ccccc23)cc1 | 35µM* | ? | -2 | 2% | 1%
CC(C)C1C(=O)N(S(C)(=O)=O)[C@H]2CCN(C(=O)/C=C/CN3CCCCC3)[C@@H]12 (stereo partly drawn) | / | -2% | 0 | / | /
O=C(CSc1nc2ccccc2s1)N1c2ccccc2Sc2ccc(C(F)(F)F)cc21 | 5% | ? | 4 | ? | -3%
N#Cc1ccccc1-c1csc(N2CCC(C(N)=O)CC2)n1 | / | / | / | / | -3%
O=C(CSc1nnc2c3ccccc3c3ccccc3c2n1)Nc1ccccc1 | / | 13µM* | 2 | 5% | 1%
CC[C@H](C)[C@H](NC(=O)[C@H](Cc1ccc(O)cc1)NC(=O)[C@H](Cc1cnc[nH]1)NC(=O)[C@H](CCCNC(=N)N)NC(=O)[C@H](CC(C)C)NC(=O)[C@H](C)NC(=O)[C@H](CO)NC(=O)[C@H](Cc1ccc(O)cc1)NC(=O)[C@H](Cc1ccc(O)cc1)NC(=O)[C@H](CCCNC(=N)N)NC(=O)[C@H](C)NC(=O)[C@H](CCSC)NC(=O)[C@H](CC(=O)O)NC(=O)[C@H](CCC(=O)O)NC(=O)[C@H](C)NC(=O)[C@@H]1CCCN1C(=O)[C@H](C)NC(=O)[C@H](CC(=O)O)NC(=O)[C@H](CCC(=O)O)NC(=O)CNC(=O)[C@@H]1CCCN1C(=O)[C@H](CC(N)=O)NC(=O)[C@H](CC(=O)O)NC(=O)[C@@H]1CCCN1C(=O)[C@H](CCCCN)NC(=O)[C@H](CO)NC(=O)[C@@H]1CCCN1C(=O)[C@@H](N)Cc1ccc(O)cc1)C(=O)N[C@@H](CC(N)=O)C(=O)N[C@@H](CC(C)C)C(=O)N[C@@H](CC(C)C)C(=O)N[C@H](C(=O)N[C@@H](CCCNC(=N)N)C(=O)N1CCC[C@H]1C(=O)N[C@@H](CCCNC(=N)N)C(=O)N[C@@H](Cc1ccc(O)cc1)C(N)=O)[C@@H](C)O | / | -16% | 0 | / | /
COc1cccc(-c2csc(N3CCC(C(N)=O)CC3)n2)c1 | / | / | / | / | -3%
CC[C@H](C)[C@H](NC(=O)[C@H](CC(=O)O)NC(=O)[C@H](CC(C)C)NC(=O)[C@H](Cc1cnc[nH]1)NC(=O)[C@H](C)NC(=O)[C@H](Cc1ccccc1)NC(=O)[C@H](Cc1ccc(O)cc1)NC(=O)[C@@H](NC(=O)[C@H](C)NC(=O)[C@H](CCC(=O)O)NC(=O)[C@H](CCC(=O)O)NC(=O)[C@H](CC(=O)O)NC(=O)CCC(=O)O)C(C)C)C(=O)N[C@H](C(=O)N[C@@H](Cc1c[nH]c2ccccc12)C(=O)O)[C@@H](C)CC | / | -3% | -3 | / | /
O=C(NC(=S)Nc1nc(-c2cccc3ccccc23)cs1)c1cc2ccccc2o1 | -3% | 25µM* | 7 | 7% | 3%
O=c1c2nc(Br)n([C@@H]3O[C@@H]4CO[P@@](O)(=S)O[C@H]4[C@H]3O)c2nc2[nH]c(-c3ccccc3)cn12 | / | -15% | 2 | / | /
COc1ccc(-c2sc(C(=O)c3ccc(Cl)cc3Cl)cc2CC(=O)O)cc1 | 0% | 77% | -1 | 1% | 50µM*
O=C(N/N=C/c1ccncc1)c1ccccn1 | 9% | 100µM* | -14 | -9% | 0%
O=C(O)C[C@@H]1C(=O)O[C@@H]2C(COC(=O)c3cc(O)c(O)c(O)c3)O[C@@H](OC(=O)c3cc(O)c(O)c(O)c3)[C@@H](OC(=O)c3cc(O)c(O)c4c3[C@H]1[C@H](O)C(=O)O4)[C@H]2OC(=O)c1cc(O)c(O)c(O)c1 (stereo partly drawn) | / | / | 12 | 28µM* | -7%
COc1ccc2sc(-c3ccc(S(C)(=O)=O)cc3)c(-c3ccc(SC)cc3)c2c1 | 12% | / | / | / | 20µM*
CCCCOc1ccc(-c2c(C#N)c(N)nc(SCC(N)=O)c2C#N)cc1 | 2% | 13µM* | 2 | -6% | -14%
NC(=O)C1CCN(c2nc(-c3ccc(C(F)(F)F)cc3)cs2)CC1 | / | / | / | / | -21%
O=C(Oc1ccc(OC(=O)c2ccco2)c(S(=O)(=O)c2ccc(Br)cc2)c1)c1ccco1 | -3% | 10µM* | -1 | 118% | 0%
Cc1cccc2c1NC(C)CC2C (stereo not drawn) | 4% | 25µM* | -3 | -1% | -3%
COC1OC(COC(=O)c2ccccc2)C(OC(=O)c2ccccc2)C1OC(=O)c1ccccc1 (stereo not drawn) | 4% | 19% | 1 | 1% | 0%
